Test results reported in PubChem BioAssay AID652180 (National Center for Advancing Translational Sciences (NCATS), 2013).
Results filed as inconclusive are left out. A number with no mark means an inactive call. Active and inactive are the calls of the source. The call rests on the fitted dose curve; in most records, active means well fitted inhibition curve with a large enough effect; inconclusive means small, poorly fitted or top-dose-only effect; inactive means no such curve, though single readings can be large or run the other way.

Assay: qHTS Assay for Lipid Storage Modulators: 3T3L1 Assay against Probe and Analogs
Settings: 3T3-L1 lipid droplets, BODIPY imaging, oleic acid, 18-24 h; series mostly up to 46.1 µM; activity change, negative = decreased lipid storage: at the top concentration
Method in brief: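 Lipid droplet number and size, plus cell count, were measured by imaging BODIPY- and Hoechst-stained 3T3L1 cells. Compounds (0.46% DMSO final) were co-incubated for 18-24 h with oleic acid, added at 400 uM, to induce droplets. Triacsin C served as control.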

SMILES | activity change, negative = decreased lipid storage [%] | Potency
O=C(NCCc1ccc(O)c(O)c1)c1cc2sccc2n1Cc1ccccc1 | 7.56 | –
COc1cc(C)c(Sc2cnc(NC(=O)c3ccc(CNC(C)C(C)(C)C)cc3)s2)cc1C(=O)N1CCN(C(C)=O)CC1 (stereo unspecified) | – | 3320 nM (active)
O=C(NC1CCCc2c1cnn2-c1ccc(F)cc1F)c1ccn[nH]1 (stereo unspecified) | -26.1 | –
CCOC(=O)C1CCN(C(=O)C2(NC(=O)Nc3ccccc3Cl)CC2)CC1 | -13.9 | –
CCOC(=O)C1CCN(C(=O)C(C)(C)NC(=O)Nc2cccc(C(=O)OC)c2)CC1 | -25.1 | –
O=C(NC1CCCc2c1cnn2-c1ccc(F)cc1F)c1cnon1 (stereo unspecified) | -9.25 | –
Cc1cc(SCc2sc(-c3ccc(C(F)(F)F)cc3)nc2C)ccc1OCC(=O)O | 28 | –
CC(C)(C)OC(=O)NCCOCCOCCOCCn1ncc2c1CCCC2NC(=O)c1ccccn1 (stereo unspecified) | -33.2 | –
CCOc1cc(F)c(CCNC(=O)c2cc3sccc3n2Cc2ccccc2)cc1OCC | – | 14.8 nM (active)
Cc1cc2c(cc1C1(c3ccc(C(=O)O)cc3)CC1)C(C)(C)CCC2(C)C | 111 | –
CCOC(=O)C1CCN(C(=O)C(C)(C)NC(=O)Nc2ccc(F)c(F)c2)CC1 | -37.2 | –
CC1=C(C(=O)NC2CCCc3c2cnn3-c2ccc(F)cc2F)OCCO1 (stereo unspecified) | 29.3 | –
O=C(NC1CCCc2c1cnn2-c1ccc(F)cc1F)c1ccc(C(=O)c2ccccc2)cc1 (stereo unspecified) | 36.4 | –
CCOc1ccc(CCNC(=O)c2cc3sccc3n2Cc2ccccn2)cc1OCC | – | 23.5 nM (active)
O=C(O)CCc1ccc(NCc2cccc(Oc3ccccc3)c2)cc1 | -49.7 | –
CCOc1ccc(CCNC(=O)c2cc3sccc3n2CCN2CCN(C)CC2)cc1OCC | – | 1320 nM (active)
